The nature of experiment [1]: E. coli DRC41 culture turbidity changes, primary screen, E. coli filamentation inducer project, strain DRC41, OD650, 48 h (AID 1152).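 Also: E. coli MC1000 strain DRC41 lacking acrAB efflux pump and sulA.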 Conditions: E. coli DRC41 (acrAB sulA), higher = more signal, called active from +8 up or from −8 down.
Experiment [2] is described as follows: small-molecule binders of probe aLefty1, primary screen, biochemical, small-molecule microarray, 635/667 nm fluorescence (AID 1153).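 Also: score merges spot fluorescence with signal-to-noise ratio from the scanned slide images.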 Conditions: higher = more signal.
Experiment [3] can be described thus: PSAC antagonists in infected red cells, primary screen, cell-based, P. falciparum Indochina, OD700, 1 h (AID 1154). Conditions: P. falciparum Indochina infected RBC osmotic lysis, higher = more signal, called active from +8 up or from −8 down.
A short description of experiment [4]: PSAC antagonists in infected red cells, primary screen, cell-based, P. falciparum Indochina, OD700, 2 h (AID 1155).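 Also: lysis reports solute entry through the parasite surface anion channel PSAC; channel blockers reduce lysis of infected cells.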 Conditions: P. falciparum Indochina infected erythrocytes, osmotic lysis OD700; higher = more signal, called active from +8 up or from −8 down.
Experiment [5] is described as follows: osmotic lysis modulators in infected erythrocytes, primary screen, PSAC antagonist project, cell-based, P. falciparum Indochina, OD700, 3 h (AID 1156). Conditions: higher = more signal, called active from +8 up or from −8 down.
Experiment [6] is described as follows: PSAC antagonists in infected red cells, primary screen, cell-based, P. falciparum Indochina, OD700, 18 h (AID 1157). Conditions: P. falciparum Indochina infected erythrocytes, osmotic lysis OD700, 18 h; higher = more signal, called active from +8 up or from −8 down.
Experiment [7] can be described thus: modulators of S6 phosphorylation in cells, primary screen, cell-based, A549, cytoblot, luminescence, serum-stimulated (AID 1158).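 Also: serum-stimulated A549 lung adenocarcinoma cells; signal is phosphorylated S6 detected by cytoblot immunostaining with HRP secondary.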 Conditions: A549 phospho-S6 cytoblot, 5 h, higher = more signal.
In experiment [8] the target is NADPH oxidase 2 (Homo sapiens) (UniProt P04839). Nature of the experiment: NOX2-dependent H2O2 signal modulators, primary screen, NOX inhibitor project, cell-based, HEK293-NOX2, PMA-stimulated, Amplex Red fluorescence (AID 1159). Also: test concentration not given here. Conditions: 45 min, higher = more signal, called active from +8 up or from −8 down.
Sequence of NADPH oxidase 2 (Homo sapiens) (P04839 whole entry, looked up): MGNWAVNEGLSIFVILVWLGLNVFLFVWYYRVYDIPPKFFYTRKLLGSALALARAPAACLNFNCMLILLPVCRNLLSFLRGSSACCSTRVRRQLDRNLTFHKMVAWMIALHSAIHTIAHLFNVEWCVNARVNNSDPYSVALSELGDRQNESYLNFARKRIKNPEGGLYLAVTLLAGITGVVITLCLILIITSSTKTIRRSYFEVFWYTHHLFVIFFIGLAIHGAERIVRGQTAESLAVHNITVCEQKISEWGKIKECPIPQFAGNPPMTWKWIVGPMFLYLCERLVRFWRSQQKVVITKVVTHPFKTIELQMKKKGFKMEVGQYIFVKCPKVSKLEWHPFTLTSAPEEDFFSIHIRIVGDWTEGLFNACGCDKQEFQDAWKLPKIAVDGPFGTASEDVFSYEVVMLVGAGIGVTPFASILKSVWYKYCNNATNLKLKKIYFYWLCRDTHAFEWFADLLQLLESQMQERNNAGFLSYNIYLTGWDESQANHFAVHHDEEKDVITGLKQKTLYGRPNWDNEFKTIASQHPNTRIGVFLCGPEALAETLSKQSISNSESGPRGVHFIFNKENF
Experiment [9] concerns the target NADPH oxidase 4 (Homo sapiens) (UniProt Q9NPH5). As to the kind of experiment: NOX4-dependent H2O2 signal modulators, primary screen, NOX inhibitor project, cell-based, HEK293-NOX4, tetracycline-induced, Amplex Red fluorescence (AID 1160). Conditions: 45 min, higher = more signal, called active from +8 up or from −8 down.
For experiment [10], the target named is NADPH oxidase 5 (Homo sapiens) (UniProt Q96PH1). As to the kind of experiment: NOX5-dependent H2O2 signal modulators, primary screen, NOX inhibitor project, cell-based, HEK293-NOX5, Amplex Red fluorescence (AID 1161). Conditions: HEK293-NOX5, ionomycin, 45 min, higher = more signal.
Sequence of NADPH oxidase 5 (Homo sapiens) (Q96PH1 whole entry, looked up): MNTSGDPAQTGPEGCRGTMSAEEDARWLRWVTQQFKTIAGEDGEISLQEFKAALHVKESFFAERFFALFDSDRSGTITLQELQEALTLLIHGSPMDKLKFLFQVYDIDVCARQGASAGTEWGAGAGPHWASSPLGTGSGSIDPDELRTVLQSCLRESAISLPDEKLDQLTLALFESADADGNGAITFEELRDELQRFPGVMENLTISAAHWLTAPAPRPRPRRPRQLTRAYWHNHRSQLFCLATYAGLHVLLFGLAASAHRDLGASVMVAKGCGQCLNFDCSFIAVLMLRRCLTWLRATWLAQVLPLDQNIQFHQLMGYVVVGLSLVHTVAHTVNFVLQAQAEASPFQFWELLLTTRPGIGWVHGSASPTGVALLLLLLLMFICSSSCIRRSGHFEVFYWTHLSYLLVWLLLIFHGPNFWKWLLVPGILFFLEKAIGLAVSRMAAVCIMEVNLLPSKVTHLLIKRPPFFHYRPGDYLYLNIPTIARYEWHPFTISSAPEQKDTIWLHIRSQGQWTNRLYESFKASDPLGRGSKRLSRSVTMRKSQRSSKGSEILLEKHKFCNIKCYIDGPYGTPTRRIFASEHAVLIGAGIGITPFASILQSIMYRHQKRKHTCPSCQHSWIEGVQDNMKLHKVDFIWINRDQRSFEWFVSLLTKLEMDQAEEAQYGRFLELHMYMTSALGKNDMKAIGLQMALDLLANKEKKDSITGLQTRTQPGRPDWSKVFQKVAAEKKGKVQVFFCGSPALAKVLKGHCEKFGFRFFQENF

Activity calls are given as the source filed them.

From PubChem BioAssay come the findings set out here.

Sequence of NADPH oxidase 4 (Homo sapiens) (Q9NPH5 whole entry, looked up): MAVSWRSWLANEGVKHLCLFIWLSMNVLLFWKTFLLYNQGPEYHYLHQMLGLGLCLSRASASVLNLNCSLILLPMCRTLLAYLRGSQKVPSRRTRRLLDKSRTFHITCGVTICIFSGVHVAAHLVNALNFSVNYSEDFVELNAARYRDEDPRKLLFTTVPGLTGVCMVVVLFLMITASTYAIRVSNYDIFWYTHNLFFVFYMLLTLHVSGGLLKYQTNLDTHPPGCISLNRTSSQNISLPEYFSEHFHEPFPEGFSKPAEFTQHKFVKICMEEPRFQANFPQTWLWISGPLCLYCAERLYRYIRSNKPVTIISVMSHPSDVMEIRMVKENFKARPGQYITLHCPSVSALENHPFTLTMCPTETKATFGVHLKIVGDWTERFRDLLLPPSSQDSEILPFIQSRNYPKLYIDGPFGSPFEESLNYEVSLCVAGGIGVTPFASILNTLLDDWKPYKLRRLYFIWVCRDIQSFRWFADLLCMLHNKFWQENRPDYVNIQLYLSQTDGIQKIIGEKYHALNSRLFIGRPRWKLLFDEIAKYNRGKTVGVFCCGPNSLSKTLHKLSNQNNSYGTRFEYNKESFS

On to `CCN1C(C)=C(C(=O)OC)[C@@H](c2ccccc2)N2C(=O)[C@@]3(C(=O)OC)O[C@@]12[C@@H]1C(=O)N(c2ccccc2)C(=O)[C@@H]13`, for which the z-score is 0.325 (inactive) in experiment [1]; 0.69 (inactive) in [3]; -0.39 (inactive) in experiment [4]; 0.0305 (inactive) in experiment [5]; -1.08 (inactive) in experiment [6]; 0.422 in experiment [7]. Further, the z-score in experiment [8] was -0.816 (inactive); in experiment [9], 0.267 (inactive); in [10], -0.283. Also, in experiment [2], the composite z-score came out at 0.0166.

Turning to `[N-]=[N+]=NCc1ccccc1C[C@]1(C(=O)N2CCCCC2)N=C(c2ccc(OCCCO)cc2)O[C@H]1c1ccccc1CN=[N+]=[N-]`, the z-score in experiment [1] was -0.481 (inactive); in [3] it was 16.1 (active); in experiment [4], 3.02 (inactive); in experiment [5], 2.16 (inactive); in experiment [6], 1.16 (inactive); in [7], -0.574. In addition, the values for the z-score in experiment [8], in experiment [9] and in experiment [10] were 0.545 (inactive), -0.692 (inactive) and -0.824, respectively. In experiment [2], this compound showed a composite z-score of 0.42.

In the case of `CN1C(=O)C2C=CC(C(O)C3CC=CCC3)N(Nc3ccccc3)C2C1=O` (stereo not given), the z-score in experiment [1] was -1.08 (inactive); in [3], 0.756 (inactive); in [4] it was 0.0735 (inactive); in experiment [5], -0.139 (inactive); in experiment [6], 0.459 (inactive); in [7] it was -0.879. Besides, the z-score is -1.81 (inactive) in [8], -3.23 (inactive) in [9] and -3.05 in experiment [10]. In addition, in experiment [2], the composite z-score came to 0.346.

As for `COC(=O)C[C@H]1O[C@]2(C(=O)N(Cc3ccccc3)c3ccc(I)cc32)[C@@H](C)[C@@H]1[Si](C)(C)c1ccc(OC)cc1`, the z-score in experiment [1] is -0.562 (inactive); in experiment [3], 1.09 (inactive); in experiment [4], 0.544 (inactive); in experiment [5] it was 0.558 (inactive); in experiment [6], 0.574 (inactive); in [7], 1.01. Besides, the z-score was 1.89 (inactive) in experiment [8], -2.05 (inactive) in experiment [9] and 0.00992 in experiment [10]. Further, the composite z-score in [2] was -0.235.

In the case of `C[C@H]1C2[C@H](Cc3ccccc3)NC(=O)[C@]23C(=O)N[C@H](Cc2ccccc2)C(=O)N[C@@H](Cc2ccccc2)C(=O)NC/C=C\C/C=C/C3[C@@H]2O[C@]12C` (stereo not given in full), the z-score in [1] was 0.839 (inactive); in [3] it was 3.27 (inactive); in experiment [4], 0.358 (inactive); in experiment [5] it was -0.0925 (inactive); in experiment [6] it was 0.0094 (inactive); in experiment [7], 0.654. Also, the z-score was 0.453 (inactive) in experiment [8], 1.1 (inactive) in experiment [9] and 1.26 in experiment [10]. The compound also gave a composite z-score in experiment [2] of 0.305.

`O=C1O[C@H](c2ccccc2)[C@H](c2ccccc2)N2[C@H]1[C@@H](C(=O)NC[C@H](O)c1ccccc1)[C@]1(C(=O)Nc3ccc(C#CC4=CCCCC4)cc31)[C@H]2c1ccc(OCCO)cc1`: the z-score in [1] is -0.266 (inactive); in [3] it was 3.76 (inactive); in experiment [4], 2.55 (inactive); in experiment [5], 0.0828 (inactive); in [6] it was 2.26 (inactive); in experiment [7], -0.099. Also, the z-score in experiment [8] is 1.13 (inactive); in experiment [9] it was 0.611 (inactive); in experiment [10] it was 1.32. In addition, the composite z-score in experiment [2] stood at 0.0248.

`CCCC=C(CCC)[C@@H](NC(=O)c1ccc(C(F)(F)F)cc1)c1ccccc1`: the z-score was -1.25 (inactive) in experiment [1]; 0.666 (inactive) in [3]; -0.96 (inactive) in experiment [4]; 0.394 (inactive) in [5]; -1.05 (inactive) in experiment [6]; 1.47 in experiment [7]. For the same compound, the z-score in experiment [8] is -3.96 (inactive); in experiment [9], -3.71 (inactive); in [10], -3.65. Also, the composite z-score in [2] was 0.718.

Take `CC(C)CNC(=O)[C@@]1(C)c2ccccc2C(=O)N(Cc2ccc(OC(F)(F)F)cc2)[C@H]1c1ccc(CO)cc1`: the z-score in experiment [1] is 1.28 (inactive); in [3] it was 2.97 (inactive); in experiment [4], 0.251 (inactive); in [5] it was 1.09 (inactive); in experiment [6], -0.0139 (inactive); in experiment [7], 0.181. The z-score was -0.201 (inactive) in experiment [8], 0.775 (inactive) in [9] and 1.01 in experiment [10]. Moreover, in experiment [2], the composite z-score was 0.152.

`CC(C)[Si]1(C(C)C)O[C@@H](c2ccccc2)c2cc(C3CC3)nc(-c3ccc(Oc4ccccc4)cc3)c21`: the z-score in experiment [1] was 2.17 (inactive); in experiment [3], 0.835 (inactive); in experiment [4], -0.0994 (inactive); in experiment [5], 1.08 (inactive); in experiment [6], -0.812 (inactive); in experiment [7], -0.164. In addition, the z-score in experiment [8] is 1.06 (inactive); in experiment [9] it was 0.86 (inactive); in experiment [10] it was 0.456. Moreover, in experiment [2], the composite z-score was -0.0011.

As for `C=CC[C@]1(C(N)=O)N=C(c2ccc(OCCCO)cc2)O[C@H]1c1ccccc1CN=[N+]=[N-]`, the z-score in experiment [1] was 2.19 (inactive); in [3], 23.9 (active); in [4], 6.58 (inactive); in [5], -0.294 (inactive); in [6], 0.837 (inactive); in experiment [7], 1.73. Besides, the z-score was -2.02 (inactive) in [8], -0.202 (inactive) in experiment [9] and 0.568 in experiment [10]. Moreover, in experiment [2], the composite z-score was -0.007.

Consider `C=C(CCCC)/C(=C/C[C@H](OC(=O)c1ccncc1)c1cccc(OCCO)c1)c1cc(C(=O)OC)ccc1OC`, for which the z-score in experiment [1] is 1.93 (inactive); in [3], 21.6 (active); in [4] it was 3.75 (inactive); in experiment [5], 1.61 (inactive); in [6] it was -0.403 (inactive); in experiment [7], 1.21. In addition, the z-score is -3.36 (inactive) in [8], -1.72 (inactive) in [9] and -2.92 in [10]. The compound also registered a composite z-score in [2] of 0.0406.

As for `CN1CCC(CCCO)=CC1C1CC1` (stereo not given), the z-score in experiment [1] was 1.08 (inactive); in [3], -0.369 (inactive); in experiment [4] it was -1.58 (inactive); in [5], -1.01 (inactive); in experiment [6], -1.9 (inactive); in experiment [7], 0.591. In addition, the z-score was 0.575 (inactive) in experiment [8], -0.0075 (inactive) in experiment [9] and 0.0296 in experiment [10]. Besides, the composite z-score in experiment [2] was -0.0984.

Regarding `C=CCC(OC(C)=O)[C@@H]1[C@@H](N(Cc2ccc(-c3ccccc3)cc2)C(=O)c2ccc(C)cc2)c2cc(OCCCO)ccc2N1C(=O)c1ccc(-c2ccccc2)cc1` (stereo not given in full), the z-score in experiment [1] was 2.2 (inactive); in experiment [3], 0.267 (inactive); in experiment [4] it was -0.576 (inactive); in experiment [5], -1.07 (inactive); in experiment [6], -0.888 (inactive); in experiment [7] it was 1.05. Moreover, the z-score is -0.366 (inactive) in [8], 0.639 (inactive) in experiment [9] and 1.05 in [10]. Further, in [2], the composite z-score was -0.0583.
